Measurements taken from publication PMC6792352, “Limited Chemical Structural Diversity Found to Modulate Thyroid Hormone Receptor in the Tox21 Chemical Library” (Environmental Health Perspectives, 2019).
Where a name gives a salt, the structure may show the parent alone.

System: thyroid hormone receptor (endogenous TRα and TRβ)
Design: species or system GH3-TRE-Luc (rat pituitary); GH3-TRE-Luc luciferase reporter, antagonist mode against 1 nM T3, loss of signal, qHTS
Conditions: read-out: Average AC50 (uM) GH3-TRE-Antag, antagonist mode, 1 nM T3, no GH3 cytotoxicity hit

Compared with `CO[C@H]1O[C@@H]2O[C@@]3(C)CC[C@H]4[C@H](C)CC[C@@H]([C@H]1C)[C@@]24OO3` [Artemether], `CC(=O)[C@H]1[C@H](C#N)C[C@H]2[C@@H]3CC=C4C[C@@H](O)CC[C@]4(C)[C@H]3CC[C@@]21C` [Pregnenolone carbonitrile] is lower in AC50: over 50 µM for the first, 13.1 µM for the second.

`CCCC1C(CC)=CC(CC)=CN1c1ccccc1` (centres unmarked) [3,5-Diethyl-1-phenyl-2-propyl-1,2-dihydropyridine] and `COc1ccc(Nc2ccccc2)c(C)c1` [4-Methoxy-2-methyl-N-phenylaniline] are within 1.5-fold of each other in AC50: 53.9 µM for the first, 52.5 µM for the second.

`CC1(C)C(/C=C(\Cl)C(F)(F)F)C1C(=O)OC(C#N)c1cccc(Oc2ccccc2)c1` (stereo not drawn) [alpha-Cyhalothrin] and `O=C(O)c1cccnc1Nc1cccc(C(F)(F)F)c1` [Niflumic acid] are within 1.5-fold of each other in AC50: 26.1 µM for the first, 20.3 µM for the second.

`O=C(O)c1snc(Cl)c1Cl` [3,4-Dichloro-5-isothiazolecarboxylic acid] and `O=C(O)c1cc(Cl)cc(Cl)c1O` [3,5-Dichlorosalicylic acid] are within 1.5-fold of each other in AC50: 51.4 µM for the first, 68.6 µM for the second.

`O=C(Nc1ccc(/C=C/c2ccc(NC(=O)c3cc(S(=O)(=O)O)c4cccnc4c3O)cc2S(=O)(=O)O)c(S(=O)(=O)O)c1)c1cc(S(=O)(=O)O)c2cccnc2c1O` [Ubistatin A] and `O=S(=O)(O)c1ccccc1/C=C/c1ccc(-c2ccc(/C=C/c3ccccc3S(=O)(=O)O)cc2)cc1` [Disodium 4,4'-bis(2-sulfostyryl)biphenyl] are within 1.5-fold of each other in AC50: 27.4 µM for the first, 26.4 µM for the second.

`CSc1nc(NC2CC2)nc(NC(C)(C)C)n1` [Cybutryne] and `CC(Cc1ccc(C(C)(C)C)cc1)CN1C[C@@H](C)O[C@@H](C)C1` (stereo partly drawn) [(2R,6S)-Fenpropimorph] are within 1.5-fold of each other in AC50: 67.1 µM for the first, 47.3 µM for the second.

Compared with `COc1ccc(-n2nc(C(F)F)cc2-c2ccc([S+](C)[O-])cc2)cc1` (centres unmarked) [Difpas-pyrazole], `Cc1ccc(/C=N/n2c(-c3ccccc3)csc2=S)cc1` [Fezatione] is 3.4-fold lower in AC50: 70.2 µM for the first, 20.5 µM for the second.

`Sc1ccccc1` [Benzenethiol] and `Cc1cccc(Nc2ccccc2)c1` [3-Methyl-N-phenylaniline] are within 1.5-fold of each other in AC50: 44.5 µM for the first, 45 µM for the second.

Going from `CC(C)C[C@H](NC(=O)OCC1c2ccccc2-c2ccccc21)C(=O)O` [N-(9-Fluorenylmethoxycarbonyl)-L-leucine] to `Nc1ccc2c3c(cccc13)-c1ccccc1-2` [3-Aminofluoranthene], the AC50 falls from over 90 µM to 40.9 µM.

Compared with `Cc1oc(C)c(C(=O)Nc2ccccc2)c1C` [Methfuroxam], `O=C(c1ccccc1)C1CCCCC1` [Cyclohexylphenylketone] is 3-fold higher in AC50: 23.1 µM for the first, 69.7 µM for the second.

`CCCCCCCCCCCCCCCC(=O)OC[C@H](O)[C@H]1OC(=O)C(O)=C1O` [Ascorbyl palmitate] and `CCCCCCCCCCCCCCn1cc[n+](C)c1` [1-Methyl-3-tetradecylimidazolium hexafluorophosphate] cannot be ordered by AC50: over 50 µM for the first, 68.5 µM for the second.

`OC1CCCCCCCCCCC1` [Cyclododecanol] and `c1ccc2sc(SN(C3CCCCC3)C3CCCCC3)nc2c1` [N,N-Dicyclohexyl-2-benzothiazolesulfenamide] are within 1.5-fold of each other in AC50: 47.7 µM for the first, 33.2 µM for the second.

First: Oc1ccc2c(c1)OCO2 [Sesamol]
Second: Oc1cc(Cl)cc(Cl)c1 [3,5-Dichlorophenol]
The AC50 of the first is higher: over 90 µM for the first, 54 µM for the second.

`CCC(=O)OCC(=O)[C@@]1(OC(=O)CC)[C@@H](C)C[C@H]2[C@@H]3CCC4=CC(=O)C=C[C@]4(C)[C@@]3(F)[C@@H](O)C[C@@]21C` [Betamethasone dipropionate] and `C[C@@H]1C[C@H]2[C@@H]3C[C@H](F)C4=CC(=O)C=C[C@]4(C)[C@@]3(F)[C@@H](O)C[C@]2(C)[C@@]1(O)C(=O)COC(=O)C(C)(C)C` [Flumethasone pivalate] are within 1.5-fold of each other in AC50: 27.9 µM for the first, 26.2 µM for the second.

First: CC(=O)Oc1ccc(C2(c3ccc(OC(C)=O)cc3)Oc3ccccc3NC2=O)cc1 [Bisoxatin acetate]
Second: O=C1OC2(c3ccc(O)cc3Oc3cc(O)ccc32)c2ccccc21 [Fluorescein]
The AC50 of the first is lower: 3.76 µM for the first, over 50 µM for the second.

Compared with `CCCOc1ccc2nc(NC(=O)OC)sc2c1` [Tioxidazole], `CCC(=O)Nc1ccc(Cl)c(Cl)c1` [Propanil] is 37-fold higher in AC50: 2.52 µM for the first, 92.4 µM for the second.

Compared with `CCOc1cc([N+](=O)[O-])c(OCC)cc1N1CCOCC1` [4-(2,5-Diethoxy-4-nitrophenyl)morpholine], `CCCC(=O)N1CCCN(c2nc(N)c3cc(OC)c(OC)cc3n2)CC1` [Bunazosin hydrochloride] is 1.7-fold higher in AC50: 28.4 µM for the first, 47.9 µM for the second.

`C[C@H](CN1CCCC1)C(=O)c1ccc(C(F)(F)F)cc1` [Lanperisone hydrochloride] and `C#C[C@]1(O)CC[C@H]2[C@@H]3CCc4cc(OC)ccc4[C@H]3CC[C@@]21C` [Mestranol] are within 1.5-fold of each other in AC50: 31.4 µM for the first, 21.8 µM for the second.

Compared with `O=[N+]([O-])c1c(Cl)c(Cl)c(Cl)c(Cl)c1Cl` [Pentachloronitrobenzene], `Cc1cc(C(C)(C)C)c(O)c(C)c1Cn1c(=O)n(Cc2c(C)cc(C(C)(C)C)c(O)c2C)c(=O)n(Cc2c(C)cc(C(C)(C)C)c(O)c2C)c1=O` [Cyanox CY 1790] is lower in AC50: over 90 µM for the first, 66.5 µM for the second.
